# Where a name gives a salt, the structure may show the parent alone.
# Legend:
# Assay in all cases: Euclidean distance of Cell Painting phenotypic profile (signed KS, 77 features) to DMSO centroid (dimensionless distance); higher = stronger phenotypic change vs DMSO (phenoactivity)
# Settings in all cases: 48 h; 5 or 10 uM (library dependent)
# [1] = test system: 786-O
# Procedure, shortened: (§1)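 Harmony extracted 77 features from 20X confocal images (9 fields/well) of stained cells, scoring each as a signed Kolmogorov-Smirnov statistic against same-plate vehicle wells. The cells, five cancer lines and a healthy fibroblast line, had received library compounds for 48 h at 10 or 5 uM depending on library, with 0.1% DMSO final. Phenoactivity is the Euclidean distance from each plate-position-corrected, correlation-weighted, top-dose replicate-averaged profile to the median vehicle profile.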
# [2] = test system: A549
# Procedure, shortened: as §1
# [3] = test system: DU145
# Procedure, shortened: as §1
# [4] = test system: FB
# Procedure, shortened: as §1
# [5] = test system: HEPG2
# Procedure, shortened: as §1
# [6] = test system: OVCAR4
# Procedure, shortened: as §1
smiles,measurement,setting,value
C/C(=C\c1csc(C)n1)[C@@H]1C[C@@H]2O[C@]2(C)CCC[C@H](C)[C@H](O)[C@@H](C)C(=O)C(C)(C)[C@@H](O)CC(=O)O1 [Epothilone B],Euclidean distance,[1],2.58
same,Euclidean distance,[2],2.49
same,Euclidean distance,[3],3.95
same,Euclidean distance,[4],2.82
same,Euclidean distance,[5],1.98
same,Euclidean distance,[6],2.11
N[C@@H](Cc1ccc(N(CCCl)CCCl)cc1)C(=O)O [Melphalan],Euclidean distance,[1],2.91
same,Euclidean distance,[2],2.76
same,Euclidean distance,[3],1.19
same,Euclidean distance,[4],2.75
same,Euclidean distance,[5],2.72
same,Euclidean distance,[6],2.13
"CN1CCc2cc3c(cc2C1C1OC(=O)c2c1ccc1c2OCO1)OCO3 (single isomer, unassigned; (+)) [(+)-Bicuculline]",Euclidean distance,[1],1.27
same,Euclidean distance,[2],0.94
same,Euclidean distance,[3],0.878
same,Euclidean distance,[4],0.836
same,Euclidean distance,[5],0.778
same,Euclidean distance,[6],1.48
C=C1C[C@@H]2[C@H](CC[C@]3(C)C(=O)CC[C@@H]23)[C@@]2(C)C=CC(=O)C=C12 [Exemestane],Euclidean distance,[1],1.7
same,Euclidean distance,[2],1.06
same,Euclidean distance,[3],0.488
same,Euclidean distance,[4],1
same,Euclidean distance,[5],0.7
same,Euclidean distance,[6],1.37
c1ccc2c(c1)Nc1ccccc1S2 [Phenothiazine],Euclidean distance,[1],0.657
same,Euclidean distance,[2],0.876
same,Euclidean distance,[3],0.829
same,Euclidean distance,[4],1.1
same,Euclidean distance,[5],1.4
same,Euclidean distance,[6],0.881
CCCN1C[C@H](CSC)C[C@@H]2c3cccc4[nH]cc(c34)C[C@H]21 [Pergolide Mesylate],Euclidean distance,[1],1.01
same,Euclidean distance,[2],1.03
same,Euclidean distance,[3],1.06
same,Euclidean distance,[4],0.928
same,Euclidean distance,[5],0.589
same,Euclidean distance,[6],1.71
COc1cc2c(c(OC)c1OC)-c1ccc(OC)c(=O)cc1[C@@H](NC(C)=O)CC2 [Colchicine],Euclidean distance,[1],3.12
same,Euclidean distance,[2],3.04
same,Euclidean distance,[3],4.54
same,Euclidean distance,[4],2.88
same,Euclidean distance,[5],3.8
same,Euclidean distance,[6],3.18
Cc1ccc(-n2nccn2)c(C(=O)N2CCN(c3nc4cc(Cl)ccc4o3)CC[C@H]2C)c1 [Suvorexant (MK-4305)],Euclidean distance,[1],0.574
same,Euclidean distance,[2],1.02
same,Euclidean distance,[3],0.945
same,Euclidean distance,[4],0.9
same,Euclidean distance,[5],2.25
same,Euclidean distance,[6],0.979
CN1CCC(c2c[nH]c3ccc(O)cc23)CC1,Euclidean distance,[1],0.692
same,Euclidean distance,[2],0.484
same,Euclidean distance,[3],1.17
same,Euclidean distance,[4],0.749
same,Euclidean distance,[5],2.09
same,Euclidean distance,[6],0.873
O=C1C=C2C=C[C@@H]3C[C@@]2(O1)[C@H]1CCCCN31 [Securinine],Euclidean distance,[1],0.99
same,Euclidean distance,[2],1.25
same,Euclidean distance,[3],1.42
same,Euclidean distance,[4],1.78
same,Euclidean distance,[5],1.08
same,Euclidean distance,[6],1.74
O=P1(N(CCCl)CCCl)NCCCO1 (stereo not given) [Cyclophosphamide Monohydrate],Euclidean distance,[1],1.18
same,Euclidean distance,[2],0.863
same,Euclidean distance,[3],1.62
same,Euclidean distance,[4],0.969
same,Euclidean distance,[5],2.05
same,Euclidean distance,[6],1.07
C[C@H]1O[C@H](O[C@H]2[C@H](O)[C@@H](O)[C@@H](O)[C@H](O)[C@@H]2O)[C@@H](N)C[C@@H]1NC(=N)C(=O)O [Kasugamycin hydrochloride],Euclidean distance,[1],1.08
same,Euclidean distance,[2],0.816
same,Euclidean distance,[3],0.855
same,Euclidean distance,[4],1.2
same,Euclidean distance,[5],0.528
same,Euclidean distance,[6],0.934
CN(C)C(=O)Oc1cccc([N+](C)(C)C)c1 [Neostigmine Bromide],Euclidean distance,[1],1.45
same,Euclidean distance,[2],0.931
same,Euclidean distance,[3],0.914
same,Euclidean distance,[4],0.963
same,Euclidean distance,[5],0.858
same,Euclidean distance,[6],1.53
C[C@H]1CCC/C=C/[C@@H]2C[C@H](O)C[C@H]2[C@H](O)/C=C/C(=O)O1 [Brefeldin A],Euclidean distance,[1],3.77
same,Euclidean distance,[2],3.61
same,Euclidean distance,[3],4.53
same,Euclidean distance,[4],4.79
same,Euclidean distance,[5],4.54
same,Euclidean distance,[6],3.85
O=C(O[C@H]1C[C@H]2CC[C@@H](C1)[N+]21CCCC1)C(O)(c1ccccc1)c1ccccc1 [Trospium chloride],Euclidean distance,[1],0.712
same,Euclidean distance,[2],0.693
same,Euclidean distance,[3],0.879
same,Euclidean distance,[4],0.927
same,Euclidean distance,[5],0.66
same,Euclidean distance,[6],1.39
CN1CCN(c2nc3ccccc3nc2Cl)CC1,Euclidean distance,[1],0.803
same,Euclidean distance,[2],1.25
same,Euclidean distance,[3],1.04
same,Euclidean distance,[4],0.897
same,Euclidean distance,[5],0.638
same,Euclidean distance,[6],1.52
O=P1(NCCCl)OCCCN1CCCl (stereo not given) [Ifosfamide],Euclidean distance,[1],0.866
same,Euclidean distance,[2],0.788
same,Euclidean distance,[3],1.12
same,Euclidean distance,[4],0.925
same,Euclidean distance,[5],1.13
same,Euclidean distance,[6],1.39
CC(=O)Nc1ccc(OC[C@](C)(O)C(=O)Nc2ccc([N+](=O)[O-])c(C(F)(F)F)c2)cc1 [Andarine],Euclidean distance,[1],1.46
same,Euclidean distance,[2],1.78
same,Euclidean distance,[3],0.858
same,Euclidean distance,[4],0.758
same,Euclidean distance,[5],0.703
same,Euclidean distance,[6],1
CC(=O)O[C@H]1C[C@@H]2CC[C@@H]3[C@H](CC[C@@]4(C)[C@H]3C[C@H]([N+]3(C)CCCCC3)[C@@H]4OC(C)=O)[C@@]2(C)C[C@@H]1[N+]1(C)CCCCC1 [Pancuronium dibromide],Euclidean distance,[1],1.41
same,Euclidean distance,[2],0.916
same,Euclidean distance,[3],0.532
same,Euclidean distance,[4],0.954
same,Euclidean distance,[5],0.518
same,Euclidean distance,[6],1.42
CN1CCC(C(=O)c2cccc(NC(=O)c3c(F)cc(F)cc3F)n2)CC1 [Lasmiditan succinate],Euclidean distance,[1],1.46
same,Euclidean distance,[2],0.669
same,Euclidean distance,[3],1.83
same,Euclidean distance,[4],0.918
same,Euclidean distance,[5],0.782
same,Euclidean distance,[6],1.39
C[C@]12CC[C@H](O)C[C@@H]1CC[C@@H]1[C@@H]2CC[C@]2(C)C(=O)CC[C@@H]12 [Epiandrosterone],Euclidean distance,[1],1.32
same,Euclidean distance,[2],1.2
same,Euclidean distance,[3],0.784
same,Euclidean distance,[4],1.34
same,Euclidean distance,[5],0.785
same,Euclidean distance,[6],0.989
S=C=NCc1ccccc1 [Benzyl isothiocyanate],Euclidean distance,[1],4.42
same,Euclidean distance,[2],2.5
same,Euclidean distance,[3],3.41
same,Euclidean distance,[4],2.02
same,Euclidean distance,[5],3.28
same,Euclidean distance,[6],1.82
COC(=O)C1=CCCN(C)C1 [Arecoline],Euclidean distance,[1],0.942
same,Euclidean distance,[2],1.44
same,Euclidean distance,[3],0.841
same,Euclidean distance,[4],1.01
same,Euclidean distance,[5],0.762
same,Euclidean distance,[6],0.957
CCc1c(C(=O)C(N)=O)c2c(OCC(=O)O)cccc2n1Cc1ccccc1,Euclidean distance,[1],0.933
same,Euclidean distance,[2],1.14
same,Euclidean distance,[3],1.33
same,Euclidean distance,[4],0.633
same,Euclidean distance,[5],0.812
same,Euclidean distance,[6],0.982
NC(=O)CN1CCCC1=O [Piracetam],Euclidean distance,[1],1.42
same,Euclidean distance,[2],0.813
same,Euclidean distance,[3],0.735
same,Euclidean distance,[4],1.08
same,Euclidean distance,[5],0.792
same,Euclidean distance,[6],1.01
Cn1c(COP(=O)(NCCBr)NCCBr)cnc1[N+](=O)[O-] [Evofosfamide (TH-302)],Euclidean distance,[1],1.45
same,Euclidean distance,[2],2.69
same,Euclidean distance,[3],0.904
same,Euclidean distance,[4],1.3
same,Euclidean distance,[5],1.86
same,Euclidean distance,[6],2.84
[O-][n+]1ccccc1[S-].[O-][n+]1ccccc1[S-].[Zn+2] [Zinc Pyrithione],Euclidean distance,[1],6.27
same,Euclidean distance,[2],4.94
same,Euclidean distance,[3],7.6
same,Euclidean distance,[4],6.01
same,Euclidean distance,[5],5.34
same,Euclidean distance,[6],6.33
C[C@]12CC[C@H](O)CC1=CC[C@@H]1[C@@H]2CC[C@]2(C)C(=O)CC[C@@H]12 [Dehydroepiandrosterone (DHEA)],Euclidean distance,[1],0.908
same,Euclidean distance,[2],0.827
same,Euclidean distance,[3],1.46
same,Euclidean distance,[4],1.11
same,Euclidean distance,[5],1.12
same,Euclidean distance,[6],1.16
C#C[C@]1(OC(=O)CCCCCC)CC[C@H]2[C@@H]3CCC4=CC(=O)CC[C@@H]4[C@H]3CC[C@@]21C [Norethisterone Enanthate],Euclidean distance,[1],2.37
same,Euclidean distance,[2],2.5
same,Euclidean distance,[3],3.85
same,Euclidean distance,[4],1.34
same,Euclidean distance,[5],2.23
same,Euclidean distance,[6],1.22
Cn1c(CCCCCCC(=O)NO)nc2cc(N(CCCl)CCCl)ccc21 [Tinostamustine(EDO-S101)],Euclidean distance,[1],3.61
same,Euclidean distance,[2],3.53
same,Euclidean distance,[3],3.45
same,Euclidean distance,[4],2.57
same,Euclidean distance,[5],2.74
same,Euclidean distance,[6],3.16

# Source: the supplement of paper PMC10127200
